# The panel holds about 79,000 compounds, 15% with a hit somewhere; the sample as a whole holds those more often. Unmarked numbers belong to inactive results. The source made the active and inactive calls. No stated cut-off is given here; in the data, active means growth inhibition above about 70%; inactive means the rest.
# Columns and labels:
# [1] = NCI Yeast Anticancer Drug Screen. Data for the rad50 strain (AID 155);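 further: 0% = growth of vehicle-only cultures of the same strain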; details: S. cerevisiae rad50 strain growth inhibition, active compounds read high
# In short: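 Inhibition values express reduced yeast growth in compound-treated cultures relative to vehicle-treated controls.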
# [2] = NCI Yeast Anticancer Drug Screen. Data for the mec2-1 strain (AID 157); details: S. cerevisiae mec2-1 strain, active compounds read high
# In short: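 Yeast mec2-1 mutant treated with compound. Readout: growth inhibition vs vehicle controls.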
# [3] = NCI Yeast Anticancer Drug Screen. Data for the sgs1 mgt1 strain (AID 161);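 further: 0% = growth of cultures given vehicle only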; details: S. cerevisiae sgs1 mgt1 strain, active compounds read high
# In short: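 Mutant yeast exposed to compound; growth scored against vehicle-only wells.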
# [4] = NCI Yeast Anticancer Drug Screen. Data for the cln2 rad14 strain (AID 165);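 further: 0% = growth equal to vehicle treated cultures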; details: S. cerevisiae cln2 rad14 strain, active compounds read high
# In short: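 cln2 rad14 yeast strain; compound exposure; growth inhibition read vs vehicle controls.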
# [5] = NCI Yeast Anticancer Drug Screen. Data for the bub3 strain (AID 167); details: S. cerevisiae bub3 mutant strain, active compounds read high
# In short: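 Steps: expose the mutant yeast strain to compound; grow alongside vehicle-treated cultures; measure growth; express inhibition against the vehicle cultures.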
# [6] = NCI Yeast Anticancer Drug Screen. Data for the mlh1 rad18 strain (AID 175); details: S. cerevisiae mlh1 rad18 strain growth inhibition, active compounds read high
# In short: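 Yeast w/ defined DNA-repair lesions; compound exposure; growth vs vehicle controls → % inhibition.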
# [7] = at 5.0 µM (retest, dose inferred, filed as 0.5)
# [8] = at 50.0 µM (retest, dose inferred, filed as 5.0)
SMILES,"growth inhibition [1, 7]","growth inhibition [1, 8]",growth inhibition ([1]; at 50.0 µM),"growth inhibition [2, 7]","growth inhibition [2, 8]",growth inhibition ([2]; at 50.0 µM),"growth inhibition [3, 7]","growth inhibition [3, 8]",growth inhibition ([3]; at 50.0 µM),"growth inhibition [4, 7]","growth inhibition [4, 8]",growth inhibition ([4]; at 50.0 µM),"growth inhibition [5, 7]","growth inhibition [5, 8]",growth inhibition ([5]; at 50.0 µM),"growth inhibition [6, 7]","growth inhibition [6, 8]",growth inhibition ([6]; at 50.0 µM)
CCOC(=O)NP(=O)(NNc1ccccc1)NNc1ccccc1,79% (active),98% (active),100% (active),82% (active),96% (active),98.8% (active),92% (active),98% (active),98.8% (active),84% (active),99% (active),98.2% (active),93% (active),98% (active),98.8% (active),92% (active),98% (active),98.2% (active)
COC(=O)C1c2c(C)cc3n2C(C=CC3)C1C(=O)OC (configuration not stated),7%,69%,13.2%,36%,96% (active),19.1%,-6%,24%,4.95%,67%,78% (active),26.6%,64%,92% (active),-10.2%,-9%,54%,-3.5%
COc1ccc2nc3ccccc3c(NCCCCN(C)CCCl)c2c1,58%,86% (active),77.2% (active),23%,87% (active),70.8% (active),42%,99% (active),83.9% (active),34%,98% (active),70%,46%,99% (active),62.6%,61%,91% (active),75.6% (active)
COc1ccc(/C=C(\C)[N+](=O)[O-])cc1OC,53%,97% (active),90.1% (active),41%,99% (active),92% (active),55%,99% (active),91% (active),26%,98% (active),87.3% (active),42%,98% (active),93.8% (active),58%,99% (active),93% (active)
O=C(c1ccc2ccccc2c1)N1CC1,-27%,23%,71.8% (active),-6%,-12%,-1.65%,-14%,5%,41.8%,-12%,57%,66.5%,2%,54%,58.9%,-24%,52%,63.2%
[N-]=[N+]=NS(=O)(=O)c1ccccc1S(=O)(=O)N=[N+]=[N-],13%,99% (active),99.2% (active),8%,100% (active),92.6% (active),9%,99% (active),99.8% (active),67%,99% (active),74.8% (active),-2%,97% (active),49.1%,18%,99% (active),99.6% (active)
C/C(=N\NC(N)=O)C(CN1CCCCC1)C(c1ccccc1)c1c(O)c2ccccc2oc1=O (configuration not stated),14%,14%,82.7% (active),15%,15%,83% (active),6%,6%,87.6% (active),0%,0%,72.8% (active),17%,17%,79% (active),17%,17%,81.5% (active)
Cc1c2ccncc2c(CN(CCCl)CCCl)c2c3ccccc3n(C)c12,10%,98% (active),90.3% (active),17%,99% (active),88.5% (active),-25%,86% (active),85.2% (active),6%,96% (active),88.2% (active),-10%,80% (active),82.1% (active),24%,99% (active),91.8% (active)
O=[As](O)(O)CCc1ccccc1,-148%,-168%,2.3%,-50%,-54%,3.75%,-67%,-56%,8.35%,-58%,-65%,17.4%,-67%,-78%,-5.95%,-146%,-115%,5.7%
COC(=O)[CH2][Sn]([CH2]C(=O)OC)([CH]1CCCCC1)[CH]1CCCCC1,3%,65%,98.4% (active),-3%,45%,97.2% (active),2%,69%,99.2% (active),5%,33%,98% (active),1%,59%,97.2% (active),2%,48%,98.5% (active)
C[C@]12CC[C@H](O)C[C@@H]1CC[C@@H]1[C@@H]2CC[C@]2(C)C(=O)/C(=C/O)C[C@@H]12,-1%,80% (active),54.5%,-1%,68%,97.1% (active),-1%,67%,87% (active),-15%,30%,96.5% (active),-4%,84% (active),95.7% (active),0%,61%,96.5% (active)
C[CH2][Sn]1([CH2]C)[O]C(=O)CC(=O)[O]1,18%,37%,48.2%,10%,35%,70.6% (active),14%,55%,37.8%,20%,19%,65.8%,15%,54%,59.1%,16%,24%,16.5%
[C-]#[O+].[C-]#[O+].[CH3][Sn]([CH3])[c]1ccccc1.[Fe+5].[c-]1[c-][c-][cH-][c-]1,7%,82% (active),95.3% (active),4%,87% (active),98% (active),9%,88% (active),94.7% (active),-8%,85% (active),95.3% (active),-7%,90% (active),98% (active),7%,90% (active),94% (active)
CC(=O)Nc1ccc([As](O[As](c2ccc(NC(C)=O)cc2)c2ccc([N+](=O)[O-])cc2)c2ccc([N+](=O)[O-])cc2)cc1 (configuration not stated),99% (active),100% (active),98.7% (active),99% (active),100% (active),99.7% (active),100% (active),99% (active),99.5% (active),99% (active),99% (active),99.3% (active),99% (active),99% (active),99.4% (active),99% (active),99% (active),99% (active)
CC(=O)O[C@H]1CCC2[C@@H]3CCC4Nc5oncc5C[C@]4(C)C3CC[C@@]21C (some centres not stated),-6%,81% (active),51%,4%,75% (active),8.35%,-3%,53%,16.6%,-10%,73% (active),70% (active),-17%,68%,17.9%,12%,91% (active),84.5% (active)
N#CC(C#N)=Cc1c(O)ccc2ccccc12,15%,76% (active),78.5% (active),-2%,45%,51.3%,2%,32%,66%,18%,48%,61.2%,10%,62%,68%,19%,81% (active),81.5% (active)
CCCC(=O)O.CCCC(=O)O.CCCC(=O)O.CCCC(=O)O.[Rh].[Rh],25%,44%,22%,34%,61%,48.5%,28%,59%,30.1%,42%,69%,43.5%,37%,64%,33.7%,29%,52%,24.1%
CC[PH+](CC)CC[S-].CC[PH+](CC)CC[S-].[Au+].[Au+],5%,13%,46.4%,14%,18%,-0.55%,12%,23%,11.2%,4%,6%,-12.4%,14%,7%,8.1%,55%,15%,-35.8%
CC(=O)O[C@H]1CC[C@@]2(C)C(=CC[C@@H]3[C@@H]2CC[C@]2(C)C(=O)[C@@H](CN4CC4)C[C@@H]32)C1,2%,97% (active),59.7%,7%,99% (active),54%,22%,99% (active),68.5%,5%,75% (active),62.6%,6%,97% (active),39%,4%,98% (active),62%

# — PubChem BioAssay (NCI)
